Assay outcomes as filed in PubChem.
Shown are actives, neighbours in structure and some others; about 5.1% of the full set was active somewhere.
ANO1 activ: mouse TMEM16A channel activation, primary screen. Q8BHY3. HEK293 TMEM16A/YFP-H148Q/I152L, iodide quench fluorescence; active compounds read low. B-score at 10 µM. 340,000 compounds, 0.3% hits. AID 623877;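 active means fluorescence-ratio B-score plate-corrected deviation score at least 3 library SD below zero, with starting fluorescence score within 5 deviations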;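 further: channel opened by trigger with iodide after compound preincubation; score built on the fluorescence ratio of max minus min over baseline; more negative score means more quench and so TMEM16A activation or potentiation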
ANO1 block: mouse TMEM16A channel inhibition, primary screen | Q8BHY3 | HEK293 TMEM16A/YFP iodide influx fluorescence, ionomycin | normalized B-score (activity score, 25-100; higher = stronger inhibition) at 10 µM | 310,000 compounds, 1.2% hits | AID 588511;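 active means ratio plate-corrected score three or more library SD toward inhibition, starting fluorescence score within five deviations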;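 further: score derived from kinetic fluorescence span divided by baseline fluorescence per well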
CRFBP-R2 block: blocks CRF-induced signaling of the CRF-BP/CRF-R2 complex; inhibition, % at 11.8 µM; AID 588475; 350,000 compounds, 0.59% hits; HEK293 CRF-R2/CRF-BP, CRF-induced calcium fluorescence;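 active means inhibition of the ligand-induced calcium signal above about 50% at the single tested concentration, limit read from the data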
MPTP block: permeability transition pore inhibition; isolated mouse mitochondria, Ca2+ swelling absorbance, 30 min; inhibition, % at 10 µM; 360,000 compounds, 1.4% hits; AID 602449;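 active means inhibition of 50% or more, scaled per plate between neutral and stimulator controls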
NR3A LBD binder: modulators (binders) of human NR3A ligand-binding domain; 340,000 compounds, 2.5% hits; NR3A LBD differential scanning fluorimetry, Tm shift; 0% = protein alone, 100% = glycine-bound protein; Tm shift relative to glycine control, % at 25 µM;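 active means melting temperature shift of at least 10% of the positive control shift, at one fixed dose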
CRFR2-BP ag: agonists of human CRF-binding protein/CRF-R2 receptor complex | activation, % at 13.2 µM | HEK293 CRF-R2/CRF-BP, calcium dye fluorescence (FLIPR); percent of saturating CRF peptide response | 350,000 compounds, 0.46% hits;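 active means activation of at least 50%, plus an integration ratio under a set limit after plate pattern correction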
Hits are given with their value; 0 = inactive; - = no result shown; ! = repeats disagree.

SMILES	ANO1 activ	ANO1 block	CRFBP-R2 block	MPTP block	NR3A LBD binder	CRFR2-BP ag
O=C(Nc1ccc(S(=O)(=O)N2CCOCC2)cc1)c1ccc(Cl)s1	0	0	0	0	35.2	0
Cc1ccc(C(=O)NNC(=O)C2CCN(C(=O)OC(C)(C)C)CC2)cc1	0	0	0	0	30	0
CCOc1ccc(C2=C(C=C(C#N)C#N)C(c3ccccc3)c3ccccc3O2)cc1 (configuration not stated)	0	0	0	0	0	0
Cc1ccc(NC(=O)C2CCCN2C(=O)c2cccs2)cc1C (configuration not stated)	0	-	54.5	0	0	0
CCCc1cc(=O)[nH]c(SCC(=O)Nc2ccc(OC)c(S(=O)(=O)N3CCCCC3)c2)n1	0	-	0	0	0	0
NC(=S)N/N=C/c1c(O)c(Br)cc2oc3c(c12)CCCC3	0	0	0	0	10.2	0
CCOC(=O)C1CCN(C(=O)c2[nH]c(C(F)(F)F)nc2-c2ccccc2)CC1	-	-	-	0	-	-
CCOc1ccc(N=C2SCC(=O)N2CC)cc1	0	0	0	0	0	0
N#C/C(=C/c1ccc(-c2ccc(S(N)(=O)=O)cc2)o1)c1nc2ccccc2s1	0	0	0	0	0	203.3
COc1ccc(C)cc1NC(=O)NNS(=O)(=O)c1ccc(NC(C)=O)cc1	0	0	0	0	0	0
O=C(c1[nH]c(C(F)(F)F)nc1-c1ccccc1)N1CCN(c2c(Cl)cncc2Cl)CC1	-	-	-	0	-	-
CCCC[C@@H]1CC2=C(C(=O)OC(C)(C)O2)[C@@H](c2ccc(F)cc2)O1	-	-	-	0	-	-
Nc1nc2ccccc2n1C(=O)c1ccco1	0	-	0	0	16	0
COc1ccc(C(=O)Nc2ccc3ccccc3c2)cc1	0	0	0	0	21.1	0
CCCn1c(N)c(C(=O)CSc2nc3ncc(Cl)cc3[nH]2)c(=O)[nH]c1=O	0	-	0	0	0	0
CC(=O)Nc1ccc(NC(=O)c2cc(-c3cc(C)c(C)cc3O)n[nH]2)cc1	0	0	0	0	31.9	0
Cn1cccc1/C=C1\SC(=Nc2cccc(O)c2)NC1=O	0	0	0	0	26	0
CCc1ccc(NC(=O)Nc2ccon2)cc1	0	0	0	0	0	0
CCN(C(=O)COC(=O)Cc1cccc2ccccc12)C1CCS(=O)(=O)C1 (configuration not stated)	0	-	122	0	0	0
CC1(c2ccc([N+](=O)[O-])cc2)NC(=O)N(CC(=O)c2ccc3c(c2)OCO3)C1=O (configuration not stated)	0	0	0	0	0	60
C=Cn1cc[n+](CC(=O)c2ccc(Br)cc2)c1	0	0	0	0	0	0
O=C(/C=C/Nc1cccc(F)c1)c1ccco1	0	0	0	0	28	0
COc1cc(C(=S)N2CCOCC2)ccc1OS(=O)(=O)c1ccc(NC(C)=O)cc1	0	0	0	0	0	0
NC(=O)c1cc(S(=O)(=O)N2CCCC2)ccc1OCCOc1ccccc1F	0	-	0	0	0	0
COc1ccc(C(C)NC(=O)CC23CC4CC(CC(C4)C2)C3)cc1 (configuration not stated)	0	0	0	0	0	0
SMILES	ANO1 activ	ANO1 block	CRFBP-R2 block	MPTP block	NR3A LBD binder	CRFR2-BP ag
C=CCC1(CC=C)CCCN1C(=O)c1cc(COc2ccc(F)c(F)c2)on1	0	0	0	0	0	0
Cc1ccc(-c2nc3c(Cl)cc(Cl)cc3c(=O)n2O)cc1	0	100	0	0	0	66
Cc1ccc(S(=O)(=O)NC(=O)COc2ccc([N+](=O)[O-])cc2)cc1	0	0	0	0	17.4	0
CN(CC(=O)Nc1ccc(Cl)c(C(F)(F)F)c1)C(=O)COc1cccc2cccnc12	-	-	0	0	-	0
CC(CNc1ccc(Cl)cc1)(CNc1ccc(Cl)cc1)[N+](=O)[O-]	0	-	0	0	24.8	0
COc1ccc(NC(=O)COC(=O)C2CCC2)cc1Cl	0	0	0	0	18	0
Cc1ccc(OCc2cc(C(=O)N3CCC(c4ccccc4Cl)C3)no2)cc1C (configuration not stated)	0	0	0	0	0	0
CCc1nnc(N2C(=O)c3ccccc3C2(O)c2ccccc2)s1 (configuration not stated)	0	0	0	0	0	0
COC(=O)C1=CN(c2ccc(N3CCOCC3)cc2)C(N)=C(C#N)C1c1cccc(OC)c1OC (configuration not stated)	-	-	-	0	-	-
COc1ccc(NC(=O)c2cn(-c3ccccc3)nc2-c2ccncc2)cc1	0	0	0	0	0	0
CCC(=O)Nc1cc(SCCO)cc([N+](=O)[O-])c1	0	100	0	0	0	0
COc1cc(/C=C2\SC(=Nc3ccccc3)N(Cc3ccco3)C2=O)ccc1OC(C)C(=O)O (configuration not stated)	0	0	0	0	0	0
Cn1c(C(=O)NCCc2ccccc2)cc(=O)n(C)c1=O	0	0	71.0	0	0	0
CC1Cc2nc(SCC(=O)N3CCCCC3)n(C)c(=O)c2S1 (configuration not stated)	-	-	0	0	-	0
O=C(NC(=S)N1CCN(c2ccc(O)cc2)CC1)c1cccs1	0	0	0	0	0	0
O=C(c1ccco1)N1CCN=C1SCc1ccccc1Cl	0	0	101	0	0	0
CCOc1ccc(NC(=O)CN2C(=O)NC(C)(c3ccc(OC(F)F)cc3)C2=O)cc1 (configuration not stated)	0	0	0	0	0	74
COC(=O)COc1cccc(NS(=O)(=O)c2ccc(NC(C)=O)cc2)c1	0	0	0	0	14	0
CCc1cccc(NC(=S)N2CCC(c3ccccc3)C2)c1 (configuration not stated)	-5.67	0	0	0	0	0
COCCn1nnnc1C(c1ccccc1)N1CCN(c2ccccc2)CC1 (configuration not stated)	0	0	52	0	0	0
O=C(N/N=C/c1cn(-c2ccccc2)nc1-c1cc2ccccc2o1)c1c[nH]c2ccccc12	0	0	0	0	20	0
CCCCCn1c(=N)c(S(=O)(=O)c2ccc(Br)cc2)cc2c(=O)n3cccc(C)c3nc21	0	0	0	0	0	0
CCN(CC)c1ccc2cc(C(C)=O)c(=O)oc2c1	0	0	0	0	0	361
COc1ccc(OC)c(NC(=O)CN2C(=O)C(=O)N(Cc3ccccc3)C2=O)c1	0	-	0	0	0	0
CC1(c2ccc(OC(F)F)cc2)NC(=O)N(CC(=O)c2ccc3c(c2)OCO3)C1=O (configuration not stated)	0	0	0	0	0	86
CCc1ccc(N2CC(C(=O)OCC(=O)Nc3ccc(C(C)=O)cc3)CC2=O)cc1 (configuration not stated)	0	-	0	0	0	0
